Bioassay records as filed in PubChem.
Not all results are given here.
aSyn 5UTR act = Activators working through SNCA 5'UTR binding (MLPCN); alpha-synuclein 5'UTR reporter, activators screen; activity score, % (tested at 7.5 µM), hits read low; 300,000 compounds, 7.1% hits; in the data active = activity score below about -60%
Active calls of the source: *.

SMILES	aSyn 5UTR act
Oc1cccc(/C=N/c2c(-c3ccco3)nc3ccccn23)c1	-72*
CNC[C@@H](CC1CCCCC1)NC[C@H](CC(C)C)NCCc1cccc(C(F)(F)F)c1	122
CCCOc1ccc(-c2cn3ccccc3n2)cc1[N+](=O)[O-]	-114*
Cn1c(C(=O)NC2CCCCC2)cc2c(=O)n3ccccc3nc21	-134*
Cc1ccc(Oc2cnc3ccccc3n2)cc1	-127*
CN1C(=O)/C(=C/C=C2\SCCN2C)N(C)C1=S	-177*
CC(C)c1ccc(NC(=O)C2CC3CCC2C3)cc1 (stereo not drawn)	-197*
Cc1[nH]n(-c2ccccc2)c(=O)c1/C=C1/C=c2ccccc2=N1	-69*
O=[N+]([O-])c1cc(O)c2ncccc2c1	70
Cc1[nH]n(-c2ccccc2)c(=O)c1N=Nc1cccc(Cl)c1	-202*
CN1CCC(=NOc2ccc([N+](=O)[O-])cc2)CC1	-93*
CCCN1C(=O)c2cc(C(=O)NC3CCCCCC3)ccc2C1O (stereo not drawn)	-81*
CCS(=O)(=O)c1ncc(Cl)c(C(=O)Nc2ccc(S(=O)(=O)N3CCC(C)CC3)cc2)n1	65
COc1ccc(OC)c(C(=O)Cn2nnc(-c3ccc(N4CCOCC4)cc3)n2)c1	-135*
Cc1ccc2nc(NC(=O)c3ccc(NS(=O)(=O)c4cccs4)cc3)sc2c1	-130*
O=C(NCCn1cc(SCc2ccccc2F)c2ccccc21)c1c(F)cccc1F	-62*
CCc1ccc(NC(=O)c2sccc2-n2cccc2)cc1	-64*
CCN=C1NN=C(c2c[nH]c3ccccc23)CS1	-68*
COc1cccc(-c2cc3nc(-c4ccccc4)cc(=O)n3[nH]2)c1	-167*
O=C(NC(=O)c1ccccc1)Nc1ccc(-c2cnco2)cc1	-143*
CN1CCCC1CCNc1ccc2c(=O)c3ccccc3oc2c1 (stereo not drawn)	-130*
O=C(Nc1nc(-c2ccccc2)ns1)c1cccs1	-272*
CCCc1noc(-c2ccc(-c3ccccc3)cc2)n1	-112*
CC(C)(C)NC(=O)COC(=O)c1ccccc1Nc1ccc(SC(F)F)cc1	-145*
COc1ccc2cc(-c3[nH]ncc3CN3C[C@@H]4CCC[C@H]3C4)ccc2c1	-78*
SMILES	aSyn 5UTR act
Cc1cc(C(=O)NC2CCCCCCC2)ccc1[N+](=O)[O-]	-141*
O=C(Nc1ccc2c(c1)OCO2)N1CCN(c2ccc(F)cc2)CC1	-122*
COc1cccc(NC(=O)Nc2ccc3nsnc3c2)c1	-183*
Cc1ccc(OCC(=O)O/N=C(\N)c2ccccn2)cc1C	-99*
Cc1ccc(-c2cc(-c3ccc(C)cc3O)[nH]n2)cc1	-160*
CSc1ccccc1OCc1cc(C(=O)N2CCCC(C)C2)no1 (stereo not drawn)	-134*
O=C(CSc1cccs1)Nc1ccc(Cl)cc1	-116*
CN(CC(=O)Nc1ccccc1Br)C(=O)c1cc2c(s1)CCCCC2	-121*
Cc1c(C(=S)Nc2ccccc2)cnn1-c1ccccc1	-108*
CCCc1c(C(=O)N/N=C/c2ccc(OCc3ccccc3)c(OC)c2)nnn1-c1nonc1N	-148*
O=C1C=C(c2cc3ccccc3s2)CCC1	-86*
CC(C)(C)SCCNC(=O)c1ccc(CN2CCc3ccccc3C2)cc1	-63*
Cc1cc(C(=O)Cn2cnc3ccccc3c2=O)c(C)n1C1CC1	-109*
C/C(=N\Nc1nc(C)c(C)s1)c1ccc([N+](=O)[O-])cc1	-130*
Cc1ccc(NC(=O)C2C3/C=C\CCCCC32)cc1C (stereo not drawn)	-115*
c1ccc(CCc2nc3ccccc3[nH]2)cc1	-120*
Fc1ccc(Cn2ccc(-c3cnc(-c4ccccc4)s3)n2)cc1	-140*
O=C(NC1CCCC1)C(c1ccncc1)N(Cc1ccco1)C(=O)c1ccc(-c2ccccc2)[nH]1 (stereo not drawn)	-68*
O=C(NC(=S)NCc1nc2ccccc2[nH]1)c1ccccc1F	-143*
Cc1occc1-c1nnc(-c2cc([N+](=O)[O-])cc([N+](=O)[O-])c2)o1	-133*
CCCOc1ccc(C(=O)NNC(=S)NC(=O)CC)cc1	85
COc1cccc(-c2nc(=S)c3c(o2)CCCC3)c1	-118*
CCN(CC)CCCNc1nc2ccccc2c2nc(-c3ccncc3)nn12	-281*
CCOC(=O)c1sc(NC(=O)c2cccnc2)nc1C	-100*
Brc1ccc(-c2csc(/N=C/N3CCOCC3)n2)cc1	-90*
SMILES	aSyn 5UTR act
COc1ccc(-c2ccc(-c3nnn(CC(=O)N4CCOCC4)n3)cc2)cc1	-166*
C(=C\c1ccccc1)/C=N/Nc1nc2ccccc2s1	-191*
COc1ccc(C(=O)/C=C\c2ccc(NC(=O)c3cccs3)cc2)cc1	-129*
O=C(CC(Nc1ccc(F)cc1)C(=O)OCC(=O)c1cccs1)c1ccccc1 (stereo not drawn)	-113*
CCN(CC)S(=O)(=O)c1cc(C(=O)Nc2cc(C)[nH]n2)ccc1Cl	-161*
COc1ccc(-c2cc3ncc(-c4ccccc4)c(N)n3n2)cc1	-96*
c1ccc(C2=NNC(=NC3CC3)SC2)cc1	58
Cc1ccc(C(=O)OCc2nc3ccccc3s2)o1	-103*
Cc1ccc(-c2csc(NC(=S)NC(=O)c3cccs3)n2)cc1	-77*
CC1(C)Cc2c(sc3nc(-c4cc5ccccc5o4)n(N)c(=O)c23)CO1	-203*
c1ccc(-c2csc(NC3=NCCCCC3)n2)cc1	-99*
Cc1ccc(OCC(=O)N/N=C/c2cn(Cc3ccccc3)c3ccccc23)cc1	60
Cn1cc(-c2nc3ccccc3[nH]2)c2ccccc21	-124*
Cc1ccc(Nc2nc(N)nc(CSC(=S)N3CCOCC3)n2)c(C)c1	-93*
Cc1cccc(C(=O)N=c2sccn2C)c1[N+](=O)[O-]	-133*
O=C(c1cc(COc2ccc3c(c2)CCCC3)on1)N1CCCC1	-118*
O=C(Nc1ccc2c(c1)OCO2)c1cc(-c2ccc(O)cc2)on1	-158*
Cc1cc(Cl)c2oc(C(=O)N(C)Cc3ccon3)c(C)c2c1	-104*
Cc1c(NC(=O)c2ccc3nsnc3c2)cccc1[N+](=O)[O-]	-68*
O=c1c2[nH]c3ccc(F)cc3c2ncn1CCC1=CCCCC1	-121*
O=C(/C=C/Nc1ccc(Nc2ccccc2)cc1)c1cccs1	-170*
CN(C(=O)COC(=O)c1cc(-c2ccc(Cl)s2)nc2ccccc12)C1CCS(=O)(=O)C1 (stereo not drawn)	-82*
O=C(CSc1ccccc1)Nc1ccc(N2CCOCC2)c(F)c1	-99*
Cc1c(/C(O)=C2/C(=O)C(=O)N(CCN3CCOCC3)C2c2cccs2)cnn1-c1ccccc1 (stereo not drawn)	-155*
COC(=O)c1sc(NC(=O)COc2ccccc2C)nc1C	-90*
SMILES	aSyn 5UTR act
Brc1ccc(N=Cc2ccccn2)cc1	-73*
Cc1ccc(/C=N/NC(=O)c2ccoc2C)s1	-120*
Cc1ccc2c(COC(=O)c3n[nH]c4ccccc34)cc(=O)oc2c1	-172*
Cc1c(NC(=O)c2ccc(C(C)(C)C)cc2)cccc1[N+](=O)[O-]	-133*
N/C(=N\OC(=O)C1CCCCC1)c1ccc(Cl)cc1	-138*
CCc1ccc2c(c1)C(c1ccc([N+](=O)[O-])cc1)=NNC(c1ccc(F)cc1)=N2	-79*
C=CCSc1nnc(-c2cc3c(s2)-c2ccccc2CC3)o1	-104*
Cc1n[nH]c(=S)n1/N=C/c1ccc(OCc2ccc(Cl)cc2Cl)cc1	-82*
CCCCCCCCCCOC(=O)Cn1c(COc2ccc(Cl)cc2)[n+](C)c2ccccc21	83
Cc1ccc(N=Nc2cc(C)ccc2O)c(C)c1	-215*
C[C@@H](C(=O)Nc1ccc2c(c1)OCCO2)n1nnc2ccccc2c1=O	-89*
N#Cc1c(NC(=O)c2ccccc2)sc2c1CCC2	-288*
